This is an account of results in PubChem BioAssay (NCI).

SMILES strings stand for the structures. The panel holds about 83,000 compounds, 20% with a hit somewhere; the sample as a whole holds those more often.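 Assay: single dose, 48 h. Readout: percent growth (0 = no net growth; negative = cell death). Active: <10.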 A number with no mark means an inactive call. The source made the active and inactive calls.

Among the test systems are DU-145 prostate; K-562 leukemia; MALME-3M melanoma; MDA-MB-231 breast; RXF 393 renal; SF-268 CNS; SF-295 CNS; SF-539 CNS; UACC-257 melanoma; M14 melanoma; HCT-15 colon; HT29 colon; SNB-75 CNS; SNB-19 CNS; U251 CNS; PC-3 prostate; SK-MEL-5 melanoma; UACC-62 melanoma; LOX IMVI melanoma.
Common to all, as to assay: NCI-60 one-dose screen, 48 h (100 = growth as untreated, 0 = no growth, -100 = all killed)
Common to all, as to settings: 10 µM unless noted

Consider `C=C(C)C1CCC2(C(=O)O)CCC3(C)C(CCC4C5(C)CCC(O)C(C)(C)C5CCC43C)C12` (configuration not stated), for which the growth in the assay with DU-145 prostate is -55.5% (active); with K-562 leukemia, -34.1% (active); in the assay with MALME-3M melanoma, -17.4% (active); with MDA-MB-231 breast it was -8.05% (active); in the assay on RXF 393 renal, -68.8% (active); in the assay with SF-268 CNS, 16.3%. Besides, the growth in the assay with SF-295 CNS was -14.8% (active); with SF-539 CNS it was -54.1% (active); with UACC-257 melanoma it was -17.2% (active); in the assay on M14 melanoma it was -49.9% (active); in the assay with HCT-15 colon, 26.9%; with HT29 colon, -9.19% (active). For the same molecule, the growth with SNB-75 CNS was -24.8% (active); in the assay on SNB-19 CNS, 9.23% (active); in the assay with U251 CNS it was -45.3% (active); in the assay on PC-3 prostate, 8.63% (active); in the assay on SK-MEL-5 melanoma, -75.8% (active); in the assay with UACC-62 melanoma, 50.5%. The growth in the assay on LOX IMVI melanoma is 8.78% (active).

Consider `CCN(C)CCCOc1ccc(/C(=C(\C)Cc2cccc(OC)c2)c2ccc(OC(C)=O)cc2)cc1`, for which the growth was 104% in the assay with DU-145 prostate; 101% with K-562 leukemia; 97.3% in the assay on MALME-3M melanoma; 104% in the assay on MDA-MB-231 breast; 106% in the assay on RXF 393 renal; 94.1% in the assay on SF-268 CNS. The growth in the assay on SF-295 CNS is 99.1%; in the assay on SF-539 CNS it was 101%; in the assay with UACC-257 melanoma, 109%; in the assay on M14 melanoma it was 101%; in the assay with HCT-15 colon it was 101%; in the assay with HT29 colon it was 102%. The growth with SNB-75 CNS was 81.7%; in the assay on SNB-19 CNS, 102%; in the assay with U251 CNS, 97.1%; with PC-3 prostate, 98.1%; with SK-MEL-5 melanoma it was 99.1%; with UACC-62 melanoma it was 98.4%. Besides, in the assay on LOX IMVI melanoma, the growth is 97.2%.

Consider `O=C1Cc2c([nH]c3ccc([N+](=O)[O-])cc23)-c2ccccc2N1`, for which the growth in the assay on DU-145 prostate was 4.56% (active); with K-562 leukemia, 3.25% (active); with MALME-3M melanoma it was 8.75% (active); in the assay on MDA-MB-231 breast, 29.6%; in the assay with RXF 393 renal, 16%; in the assay with SF-268 CNS, 10.8%. The growth with SF-295 CNS is 18.7%; in the assay with SF-539 CNS, -37% (active); in the assay with UACC-257 melanoma, 17.3%; in the assay on M14 melanoma it was 16.8%; with HCT-15 colon it was 5.02% (active); with HT29 colon it was 4.95% (active). For the same molecule, the growth in the assay with SNB-75 CNS was -7.52% (active); with SNB-19 CNS it was 20.8%; in the assay on U251 CNS it was 8.97% (active); in the assay with PC-3 prostate, 9.61% (active); in the assay with SK-MEL-5 melanoma, -47.2% (active); in the assay on UACC-62 melanoma it was 11.4%. Besides, the growth in the assay on LOX IMVI melanoma was 9.02% (active).

`CC(=O)c1ccc(Nc2nc(Cl)nc(Oc3c(Cl)cccc3Cl)n2)cc1`: the growth with DU-145 prostate was 91.1%; in the assay with K-562 leukemia, 82.5%; with MALME-3M melanoma, 83.2%; in the assay on MDA-MB-231 breast it was 80%; in the assay with RXF 393 renal it was 101%; with SF-268 CNS it was 91.3%. The growth was 89.6% with SF-295 CNS; 90.4% with SF-539 CNS; 95.4% with UACC-257 melanoma; 101% with M14 melanoma; 89.7% in the assay with HCT-15 colon; 73.6% in the assay with HT29 colon. For the same molecule, the growth in the assay with SNB-75 CNS is 75%; in the assay with SNB-19 CNS, 81.9%; in the assay on U251 CNS it was 76.9%; with PC-3 prostate it was 72.5%; in the assay with SK-MEL-5 melanoma, 79.1%; with UACC-62 melanoma it was 80.6%. The growth with LOX IMVI melanoma is 87.9%.

Take `CN(C)c1ccc(/C=N/Nc2nnc3n2N=C(c2ccc(Cl)cc2)CS3)cc1`: the growth was 100% in the assay on DU-145 prostate; 79% with K-562 leukemia; 128% with MALME-3M melanoma; 101% in the assay on MDA-MB-231 breast; 69.7% in the assay on RXF 393 renal; 97.8% in the assay with SF-268 CNS. Moreover, the growth with SF-295 CNS is 101%; in the assay on SF-539 CNS, 103%; in the assay with UACC-257 melanoma, 106%; in the assay with M14 melanoma it was 100%; in the assay on HCT-15 colon, 92.5%; in the assay with HT29 colon, 105%. Also, the growth is 96.3% in the assay on SNB-75 CNS; 89.6% with SNB-19 CNS; 95% in the assay with U251 CNS; 82.1% with PC-3 prostate; 92.1% with SK-MEL-5 melanoma; 98.6% in the assay with UACC-62 melanoma. The growth in the assay with LOX IMVI melanoma is 98.8%.

For `COc1ccc2[nH]cc(/C=C3\C(=O)Nc4ccccc43)c2c1`, the growth in the assay with DU-145 prostate was 47.1%; in the assay with K-562 leukemia, 3.31% (active); in the assay with MALME-3M melanoma it was 57.5%; in the assay on MDA-MB-231 breast it was 38.9%; in the assay on RXF 393 renal, 33.3%; in the assay with SF-268 CNS it was 62.5%. For the same molecule, the growth in the assay on SF-295 CNS is 45.5%; in the assay on SF-539 CNS, 25.8%; in the assay on UACC-257 melanoma, 28.2%; in the assay on M14 melanoma, 11%; in the assay with HCT-15 colon, 23.9%; with HT29 colon, 10.7%. Further, the growth with SNB-75 CNS is 8.46% (active); in the assay with SNB-19 CNS it was 73%; in the assay with U251 CNS it was 38.8%; in the assay on PC-3 prostate, 45.3%; in the assay on SK-MEL-5 melanoma it was 39.5%; with UACC-62 melanoma, 26%. In addition, the growth in the assay with LOX IMVI melanoma is 21.1%.

With `O=C(Cn1nncc1CN1C(=O)CSC1=O)Nc1ccc(F)cc1`, the growth is 105% in the assay on DU-145 prostate; 104% with K-562 leukemia; 97.5% in the assay on MALME-3M melanoma; 109% in the assay on MDA-MB-231 breast; 108% with RXF 393 renal; 94.7% in the assay on SF-268 CNS. Besides, the growth in the assay on SF-295 CNS was 103%; with SF-539 CNS, 97.8%; with UACC-257 melanoma, 107%; in the assay with M14 melanoma, 102%; in the assay on HCT-15 colon it was 102%; in the assay on HT29 colon, 105%. Moreover, the growth in the assay with SNB-75 CNS was 85.9%; with SNB-19 CNS it was 101%; in the assay with U251 CNS, 104%; in the assay with PC-3 prostate, 101%; in the assay with SK-MEL-5 melanoma, 99.5%; in the assay on UACC-62 melanoma, 93.5%. The growth with LOX IMVI melanoma was 94.9%.

`COc1c(C(=O)/C=C/c2ccc(C)o2)c(O)cc2occc12`: the growth is 87.1% in the assay with DU-145 prostate; 22.5% in the assay with K-562 leukemia; 76.7% with MALME-3M melanoma; 89% in the assay with MDA-MB-231 breast; 62% with RXF 393 renal; 80.1% in the assay with SF-268 CNS. In addition, the growth with SF-295 CNS is 82.4%; in the assay on SF-539 CNS it was 80.6%; in the assay with UACC-257 melanoma, 86.1%; with M14 melanoma, 55.5%; in the assay with HCT-15 colon, 35.9%; with HT29 colon it was 65.2%. Also, the growth was 59.8% in the assay on SNB-75 CNS; 76.5% in the assay with SNB-19 CNS; 75.4% in the assay with U251 CNS; 72.2% in the assay with PC-3 prostate; 86.6% with SK-MEL-5 melanoma; 58.6% in the assay on UACC-62 melanoma. Further, the growth in the assay with LOX IMVI melanoma is 71.2%.
